# Experimental data taken from the supplement of paper PMC8728848.
# About 410 targets per protein were measured; listed, in parts, are those with the strongest signals and a random draw of the rest.
# Tests used:
# Assay in all cases: glycan array binding signal (z-score within array); higher = stronger binding
# Details in all cases: glycan notation: IUPAC condensed, linker removed
# [1] = molecular target: Fuc(a1-2)Gal
# In short: (§1)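 The binding signal is a Z-score computed within each array. Data were drawn from 3228 arrays in the Consortium for Functional Glycomics database, restricted to those with a known protein sequence. Scores were averaged over arrays of the same protein sequence at different concentrations or buffers, and over linkers, and negative values can be taken as non-binding.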
# [2] = molecular target: Fuc(a1-2)Gal(b1-3)GlcNAc(b1-2)Man(a1-3)[Fuc(a1-2)Gal(b1-3)GlcNAc(b1-2)Man(a1-6)]Man(b1-4)GlcNAc(b1-4)GlcNAc
# In short: as §1
# [3] = molecular target: Fuc(a1-2)Gal(b1-3)GlcNAc(b1-3)[Neu5Ac(a2-6)Gal(b1-4)GlcNAc(b1-6)]Gal(b1-4)Glc
# In short: as §1
# [4] = molecular target: Fuc(a1-2)Gal(b1-4)GlcNAc(b1-2)Man(a1-3)[Fuc(a1-2)Gal(b1-4)GlcNAc(b1-2)Man(a1-6)]Man(b1-4)GlcNAc(b1-4)[Fuc(a1-6)]GlcNAc
# In short: as §1
# [5] = molecular target: Fuc(a1-2)Gal(b1-4)[Fuc(a1-3)]GlcNAc(b1-2)[Fuc(a1-2)Gal(b1-4)[Fuc(a1-3)]GlcNAc(b1-4)]Man(a1-3)[Fuc(a1-2)Gal(b1-4)[Fuc(a1-3)]GlcNAc(b1-2)Man(a1-6)]Man(b1-4)GlcNAc(b1-4)GlcNAc
# In short: as §1
# [6] = molecular target: Fuc(a1-2)Gal6S(b1-3)GlcNAc
# In short: as §1
# [7] = molecular target: Fuc(a1-2)[Gal(a1-3)]Gal(b1-3)GlcNAc(b1-2)Man(a1-3)[Fuc(a1-2)[Gal(a1-3)]Gal(b1-3)GlcNAc(b1-2)Man(a1-6)]Man(b1-4)GlcNAc(b1-4)GlcNAc
# In short: as §1
# [8] = molecular target: Gal(a1-3)Gal(b1-3)GlcNAc(b1-2)Man(a1-3)[Gal(a1-3)Gal(b1-3)GlcNAc(b1-2)Man(a1-6)]Man(b1-4)GlcNAc(b1-4)GlcNAc
# In short: as §1
# [9] = molecular target: Gal(a1-3)Gal(b1-3)[Fuc(a1-4)]GlcNAc(b1-2)Man(a1-3)[Gal(a1-3)Gal(b1-3)[Fuc(a1-4)]GlcNAc(b1-2)Man(a1-6)]Man(b1-4)GlcNAc(b1-4)GlcNAc
# In short: as §1
# [10] = molecular target: Gal(a1-3)Gal(b1-4)Glc
# In short: as §1
# [11] = molecular target: Gal(a1-6)Glc
# In short: as §1
# [12] = molecular target: Gal(b1-3)GlcNAc
# In short: as §1
# [13] = molecular target: Gal(b1-3)GlcNAc(b1-3)Gal(b1-4)[Fuc(a1-3)]GlcNAc
# In short: as §1
# [14] = molecular target: Gal(b1-3)GlcNAc(b1-3)GalNAc
# In short: as §1
# [15] = molecular target: Gal(b1-3)[Fuc(a1-4)]GlcNAc(b1-2)Man
# In short: as §1
# [16] = molecular target: Gal(b1-3)[Fuc(a1-4)]GlcNAc(b1-3)Gal(b1-3)[Fuc(a1-4)]GlcNAc
# In short: as §1
# [17] = molecular target: Gal(b1-4)GlcNAc(a1-6)Gal(b1-4)GlcNAc
# In short: as §1
# [18] = molecular target: Gal(b1-4)GlcNAc(b1-2)Man(a1-3)[GlcNAc(b1-2)Man(a1-6)]Man(b1-4)GlcNAc(b1-4)GlcNAc
# In short: as §1
# [19] = molecular target: Gal(b1-4)GlcNAc(b1-2)[Gal(b1-4)GlcNAc(b1-4)]Man(a1-3)[GlcNAc(b1-4)][Gal(b1-4)GlcNAc(b1-2)Man(a1-6)]Man(b1-4)GlcNAc(b1-4)GlcNAc
# In short: as §1
# [20] = molecular target: Gal(b1-4)GlcNAc(b1-3)Gal(b1-4)GlcNAc(b1-2)[Gal(b1-4)GlcNAc(b1-3)Gal(b1-4)GlcNAc(b1-6)]Man(a1-6)[Gal(b1-4)GlcNAc(b1-3)Gal(b1-4)GlcNAc(b1-2)Man(a1-3)]Man(b1-4)GlcNAc(b1-4)GlcNAc
# In short: as §1
# [21] = molecular target: Gal(b1-4)GlcNAc(b1-3)Gal(b1-4)GlcNAc(b1-3)Gal(b1-4)GlcNAc(b1-3)Gal(b1-4)GlcNAc(b1-3)Gal(b1-4)GlcNAc(b1-3)Gal(b1-4)GlcNAc(b1-2)Man(a1-3)[Gal(b1-4)GlcNAc(b1-3)Gal(b1-4)GlcNAc(b1-3)Gal(b1-4)GlcNAc(b1-3)Gal(b1-4)GlcNAc(b1-3)Gal(b1-4)GlcNAc(b1-3)Gal(b1-4)GlcNAc(b1-2)Man(a1-6)]Man(b1-4)GlcNAc(b1-4)GlcNAc
# In short: as §1
# [22] = molecular target: Gal6S(b1-4)GlcNAc
# In short: as §1
# [23] = molecular target: GalNAc(b1-3)Gal(a1-6)Gal(b1-4)Glc
# In short: as §1
# [24] = molecular target: GalNAc(b1-4)GlcNAc(b1-2)Man
# In short: as §1
# [25] = molecular target: GlcNAc(a1-3)Gal(b1-4)GlcNAc
# In short: as §1
# [26] = molecular target: GlcNAc(a1-6)Gal(b1-4)GlcNAc
# In short: as §1
# [27] = molecular target: GlcNAc(b1-3)Gal(b1-4)GlcNAc(b1-2)Man(a1-3)[GlcNAc(b1-3)Gal(b1-4)GlcNAc(b1-2)Man(a1-6)]Man(b1-4)GlcNAc(b1-4)[Fuc(a1-6)]GlcNAc
# In short: as §1
# [28] = molecular target: GlcNAc(b1-3)Gal(b1-4)GlcNAc(b1-2)[GlcNAc(b1-3)Gal(b1-4)GlcNAc(b1-6)]Man(a1-6)[GlcNAc(b1-3)Gal(b1-4)GlcNAc(b1-2)Man(a1-3)]Man(b1-4)GlcNAc(b1-4)GlcNAc
# In short: as §1
# [29] = molecular target: GlcNAc(b1-3)Gal(b1-4)GlcNAc(b1-3)Gal(b1-4)GlcNAc(b1-3)GalNAc
# In short: as §1
# [30] = molecular target: GlcNAc(b1-3)Man
# In short: as §1
# [31] = molecular target: Kdn(a2-3)Gal(b1-4)GlcNAc
# In short: as §1
# [32] = molecular target: Kdn(a2-6)Gal(b1-4)GlcNAc
# In short: as §1
# [33] = molecular target: Neu5Ac(a2-3)Gal(b1-3)GalNAc
# In short: as §1
# [34] = molecular target: Neu5Ac(a2-3)Gal(b1-3)GlcNAc(b1-2)Man(a1-3)[Neu5Ac(a2-3)Gal(b1-3)GlcNAc(b1-2)Man(a1-6)]Man(b1-4)GlcNAc(b1-4)GlcNAc
# In short: as §1
# [35] = molecular target: Neu5Ac(a2-3)Gal(b1-4)GlcNAc(b1-3)Gal(b1-4)GlcNAc(b1-3)Gal(b1-4)GlcNAc(b1-2)Man(a1-3)[Neu5Ac(a2-3)Gal(b1-4)GlcNAc(b1-3)Gal(b1-4)GlcNAc(b1-3)Gal(b1-4)GlcNAc(b1-2)Man(a1-6)]GalNAc
# In short: as §1
# [36] = molecular target: Neu5Ac(a2-3)Gal(b1-4)GlcNAc(b1-3)[Neu5Ac(a2-3)Gal(b1-4)GlcNAc(b1-6)]GalNAc
# In short: as §1
# [37] = molecular target: Neu5Ac(a2-6)Gal(b1-4)GlcNAc(b1-3)Gal(b1-4)GlcNAc(b1-6)[Gal(b1-3)]GalNAc
# In short: as §1
# [38] = molecular target: Neu5Ac(a2-6)Gal(b1-4)GlcNAc(b1-3)[Neu5Ac(a2-6)Gal(b1-4)GlcNAc(b1-6)]GalNAc
# In short: as §1
# [39] = molecular target: Neu5Ac9Ac(a2-3)Gal(b1-4)GlcNAc
# In short: as §1
# [40] = molecular target: Neu5Gc(a2-3)Gal(b1-3)GlcNAc
# In short: as §1
binder,measurement,setting,value
HPL (Tachypleus tridentatus) (protein) MEDDCTCVTDRSLEGKLMKHPSTPAVYQILDGCRRLVPNPPTYNNIYKNWECIQSNILEKLLCKCDSLSNGAELIKGSGDTVYLLSNGVKRPIADPETFNGFCFDWNKIKTYSDIVINSLSTGPIIIIKHHHHHH,glycan array binding signal (z-score),[1],-0.153
same,glycan array binding signal (z-score),[2],4.15
same,glycan array binding signal (z-score),[3],-0.343
same,glycan array binding signal (z-score),[4],3.19
same,glycan array binding signal (z-score),[5],2.19
same,glycan array binding signal (z-score),[6],0.027
same,glycan array binding signal (z-score),[7],-0.163
same,glycan array binding signal (z-score),[8],3.2
same,glycan array binding signal (z-score),[9],2.31
same,glycan array binding signal (z-score),[10],0.05
same,glycan array binding signal (z-score),[11],1.55
same,glycan array binding signal (z-score),[12],-0.177
same,glycan array binding signal (z-score),[13],-0.309
same,glycan array binding signal (z-score),[14],-0.36
same,glycan array binding signal (z-score),[15],1.71
same,glycan array binding signal (z-score),[16],-0.131
same,glycan array binding signal (z-score),[17],-0.342
same,glycan array binding signal (z-score),[18],-0.178
same,glycan array binding signal (z-score),[19],5.11
same,glycan array binding signal (z-score),[20],2.19
same,glycan array binding signal (z-score),[21],-0.206
same,glycan array binding signal (z-score),[22],-0.335
same,glycan array binding signal (z-score),[23],-0.402
same,glycan array binding signal (z-score),[24],-0.379
same,glycan array binding signal (z-score),[25],-0.255
same,glycan array binding signal (z-score),[26],-0.429
same,glycan array binding signal (z-score),[27],0.104
same,glycan array binding signal (z-score),[28],0.395
same,glycan array binding signal (z-score),[29],-0.251
same,glycan array binding signal (z-score),[30],0.24
same,glycan array binding signal (z-score),[31],-0.185
same,glycan array binding signal (z-score),[32],-0.279
same,glycan array binding signal (z-score),[33],-0.291
same,glycan array binding signal (z-score),[34],2.02
same,glycan array binding signal (z-score),[35],1.54
same,glycan array binding signal (z-score),[36],-0.093
same,glycan array binding signal (z-score),[37],-0.132
same,glycan array binding signal (z-score),[38],0.127
same,glycan array binding signal (z-score),[39],-0.231
same,glycan array binding signal (z-score),[40],-0.215
